Source: PubChem BioAssay (EPA / NIEHS)
Results filed as inconclusive are left out. The source made the active and inactive calls. How the source made its calls, unless noted: active means hit-call score of the fitted dose curve at least 0.9, where 1 is the maximum; inactive means score below 0.9.

What was measured:
[1] = ACEA_ER_80hr: ACEA Biosciences xCELLigence Real-Time Cell Analysis on Estrogen Receptor Agonism for Proliferation (AID 2282667; active means hit-call score of the fitted dose curve at least 0.9, where 1 is the maximum); details: T47D proliferation, impedance (xCELLigence), 80 h
Method in brief: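 Real-time impedance growth kinetics of human T-47D breast cells read 80 h after dosing, gain-of-signal fitted relative to DMSO. Compounds: 1:4 serial series, top final concentration 100 uM, n = 2.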

[2] = APR_HepG2_CellCycleArrest_24hr: Apredica 24-hour HepG2 Assay for Cell Cycle Arrest (AID 2282905); details: imaging, actives raise or lower the signal;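 further: cell cycle arrest scored as ratio of 2N to 4N nuclear DNA content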
Method in brief: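 Cell cycle arrest is scored from nuclear DNA content measured by high-content imaging of Hoechst 33342-stained HepG2 cells following 24-hour treatment at ten concentrations up to 200 uM, with DMSO as baseline.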

[3] = APR_HepG2_NuclearSize_24hr: Apredica 24-hour HepG2 Assay for Nuclear Size (AID 2282907); details: high-content imaging, actives raise or lower the signal
Method in brief: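 Compounds in DMSO (final 0.5%) were added to human HepG2 hepatoma cells at ten concentrations up to 200 uM for 24 hr. Fixed nuclei were stained with Hoechst 33342, and nuclear diameter was quantified from automated images.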

[4] = APR_HepG2_CellLoss_24hr: Apredica 24-hour HepG2 Assay for Cell Loss (AID 2282908); details: high-content imaging;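 on AC50: fit in both directions so a hit may be cell loss or gain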
Method in brief: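 Cell number is quantified by fluorescence imaging of Hoechst 33342-stained nuclei following dosing at 0.39–200 uM in 0.5% DMSO. Curves are fitted in both directions from the DMSO baseline.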

[5] = APR_HepG2_MitoticArrest_24hr: Apredica 24-hour HepG2 Assay for Mitotic Arrest (AID 2282910); details: high-content imaging, actives raise or lower the signal
Method in brief: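 HepG2 cells, 24 h exposure at 0.39-200 uM (10 concentrations, duplicate, 0.5% DMSO). Fixed, stained for phospho-histone H3 with Hoechst; imaged by high-content microscopy, bidirectional fit versus DMSO.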

[6] = APR_HepG2_MitoMembPot_24hr: Apredica 24-hour HepG2 Assay for Mitochondrial Membrane Potential (AID 2282911); details: imaging, actives raise or lower the signal
Method in brief: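 Mitochondrial membrane potential imaged via MitoTracker Red CMXRos (250 nM, 30 min pre-fixation) in fixed HepG2 cells with Hoechst nuclear identification. Ten concentrations 0.39–200 uM, 24 h treatment, 0.5% DMSO; CCCP as positive control.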

[7] = APR_HepG2_MitoMass_24hr: Apredica 24-hour HepG2 Assay for Mitochondrial Mass (AID 2282912); details: high-content imaging, actives raise or lower the signal
Method in brief: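 The liver line HepG2 was dosed in duplicate across a 0.39–200 uM series, with final DMSO held at 0.5% v/v, and harvested at 24 hr. High-content imaging measured mitochondrial dye staining.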

[8] = APR_HepG2_CellCycleArrest_72hr: Apredica 72-hour HepG2 Assay for Cell Cycle Arrest (AID 2282914); details: high-content imaging, actives raise or lower the signal
Method in brief: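 Read-out: nuclear DNA content from Hoechst 33342 high-content imaging (20x, six fields/well) after 3.7% formaldehyde fixation, fitted bidirectionally against DMSO. Treatment was 72 h in HepG2, ten concentrations 0.39–200 uM, duplicate, 0.5% DMSO.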

[9] = APR_HepG2_CellLoss_72hr: Apredica 72-hour HepG2 Assay for Cell Loss (AID 2282915); details: high-content imaging
Method in brief: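 HepG2 cells exposed 72 h to compound at 0.39–200 uM (10 concentrations, duplicate) in 0.5% DMSO. Fixed with 3.7% formaldehyde and Hoechst 33342-stained. Imaged at 20x; nuclear count gives cell number, fitted bidirectionally versus DMSO.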

[10] = APR_HepG2_P-H2AX_72hr: Apredica 72-hour HepG2 Assay for H2AX Phosphorylation (AID 2282916); details: imaging, actives raise or lower the signal;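 further: phospho-histone H2A.x immunostain intensity per cell marking DNA damage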
Method in brief: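 Following 72 hr treatment with 0.39–200 uM compound, HepG2 cells were formaldehyde-fixed, permeabilized and stained for phospho-H2A.x; signal was measured by high-content imaging and fitted bidirectionally against DMSO controls.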

[11] = APR_HepG2_MitoticArrest_72hr: Apredica 72-hour HepG2 Assay for Mitotic Arrest (AID 2282918); details: high-content imaging, actives raise or lower the signal
Method in brief: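 High-content imaging of fixed human HepG2 cells after 72 h compound exposure (0.39–200 uM, duplicates, 0.5% DMSO); mitotic arrest scored from phospho-histone H3 and nuclear Hoechst staining relative to DMSO.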

[12] = APR_HepG2_P-H2AX_24hr: Apredica 24-hour HepG2 Assay for H2AX Phosphorylation (AID 2282920); details: high-content imaging, actives raise or lower the signal
Method in brief: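 High-content imaging of phospho-histone H2A.x immunofluorescence, nuclei counterstained with Hoechst 33342, in fixed HepG2 cells. Compounds ran 0.39–200 uM in duplicate for 24 h, final DMSO 0.5%. Signal change fitted both directions against DMSO.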

[13] = APR_HepG2_StressKinase_72hr: Apredica 72-hour HepG2 Assay for Stress Kinase (AID 2282921); details: HepG2 stress kinase (phospho-c-Jun) imaging, actives raise or lower the signal
Method in brief: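 Fluorescence intensity of Cy3-tagged anti-phospho-c-Jun antibody, quantified per cell from Hoechst-defined nuclei across six images per well, served as the read-out following 72 h exposure (0.39–200 uM, 0.5% v/v DMSO).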

[14] = APR_HepG2_StressKinase_24hr: Apredica 24-hour HepG2 Assay for Stress Kinase (AID 2282922); details: HepG2 stress kinase (phospho-c-Jun) imaging, actives raise or lower the signal
Method in brief: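 HepG2 cells exposed 24 h to 0.39–200 uM compound in duplicate (0.5% v/v DMSO final). Cells fixed in 3.7% formaldehyde, permeabilized and immunostained for phospho-c-Jun; read by high-content fluorescence imaging, fitted bidirectionally against DMSO.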

[15] = APR_HepG2_MitoMass_72hr: Apredica 72-hour HepG2 Assay for Mitochondrial Mass (AID 2282924); details: high-content imaging, actives raise or lower the signal;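 further: MitoTracker Red CMXRos stain intensity per cell imaged as mitochondrial mass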
Method in brief: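 HepG2 cells dosed 72 hr at 0.39–200 uM (0.5% DMSO), in duplicate. MitoTracker Red CMXRos 250 nM loaded 30 min before formaldehyde fixation; high-content fluorescence imaging, bidirectional fit versus DMSO.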

[16] = APR_HepG2_MitoMembPot_72hr: Apredica 72-hour HepG2 Assay for Mitochondrial Membrane Potential (AID 2282917); details: imaging, actives raise or lower the signal
Method in brief: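 HepG2 cells dosed 72 hr with compound at 0.39–200 uM in duplicate, 0.5% v/v DMSO final. Mitochondria stained with 250 nM MitoTracker Red CMXRos for 30 min before formaldehyde fixation, imaged by high-content fluorescence; bidirectional fit versus DMSO.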

[17] = APR_HepG2_MicrotubuleCSK_72hr: Apredica 72-hour HepG2 Assay for Microtubule CSK Stabilty (AID 2282919); details: HepG2 microtubule cytoskeleton, high-content imaging, actives raise or lower the signal
Method in brief: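 HepG2 cells were exposed 72 hr to compound at 0.39–200 uM in duplicate (0.5% DMSO final), then fixed and permeabilized. Alpha-tubulin immunofluorescence was imaged by high-content microscopy, with bidirectional fitting against DMSO and taxol as positive control.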

Measured: AC50

O=S(=O)(O)c1ccc(N=Nc2c(O)ccc3cc(S(=O)(=O)O)ccc23)cc1
not listed: [16] | [17]
inactive: all other assays above

Cc1nccn1-c1ccc(Sc2cccc(C3(C(N)=O)CCOCC3)c2)cc1
active: [1] 782 nM | [4] 3130 nM | [7] 19800 nM | [8] 5050 nM | [9] 17400 nM | [10] 40900 nM | [12] 73400 nM | [13] 64000 nM
inactive: [2] | [3] | [5] | [6] | [11] | [14] | [15]

NC(=O)N(O)[C@@H]1COc2cc(OCc3ccccc3)ccc21
active: [6] 52200 nM
not listed: [17]
inactive: all other assays above

COS(C)(=O)=O
not listed: [16]
inactive: all other assays above

O=C(O)c1cccc(C(=O)O)c1
not listed: [11] | [15] | [16] | [17]
inactive: all other assays above

COc1cc2c(c(OC)c1OC)-c1ccc(OC)c(=O)cc1[C@@H](NC(C)=O)CC2
active: [2] 39.1 nM | [4] 44.7 nM | [5] 38.2 nM | [8] 73.2 nM | [9] 53.6 nM | [10] 81.5 nM | [11] 39.1 nM | [17] 62.8 nM | [12] 79.7 nM | [13] 45.6 nM | [14] 39.1 nM
inactive: [1] | [3] | [6] | [7] | [15]

NC(N)=O
not listed: [17]
inactive: all other assays above

OCCNCCO
inactive: all assays above
